Drawing on PubChem BioAssay, this text covers composite z-score and z-score for 5 compounds.

Active and inactive are the calls of the source. Unless noted, no rule for the calls is given here.

Test [1] in a line: compounds binding Alexa647 anti-His antibody – biochemical, small-molecule microarray, 635 nm fluorescence, artefact control for SMM control protein annotation, primary screen (AID 1128).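 Also: score merges feature fluorescence with signal-to-noise for each printed compound spot.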 Conditions: higher = more signal.
Test [2] relates to Human papillomavirus type 1a E7 protein (residues 1-88). Briefly: HPV1a E7 small-molecule binders, primary screen, biochemical, small-molecule microarray, residues 1-88, 635 nm (AID 1129). Conditions: small-molecule microarray binding, fluorescence 635 nm; higher = more signal.
For test [3], the target named is Focal adhesion kinase 1 (Homo sapiens) (UniProt Q05397). The experiment in a line: PTK2 protein binding on printed compound slides – biochemical, small-molecule microarray, 635/667 nm fluorescence, BSA, DTT, primary screen (AID 1130).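 Also: composite of spot emission at 667 nm and signal to noise over triplicate slides.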 Conditions: 635 nm fluorescence, higher = more signal.
Test [4] concerns Fibrinogen (Alexa647-labelled). Briefly: Alexa647-fibrinogen binding to printed small molecules – biochemical, small-molecule microarray, 635/667 nm fluorescence, artefact control for SMM control-protein annotation, profiling panel (AID 1131).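 Also: z-score merges 667 nm fluorescence with per-spot signal-to-noise over triplicate slides.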 Conditions: fibrinogen-A647 binding fluorescence, higher = more signal.
In test [5] the target is Follistatin (Homo sapiens) (UniProt P19883). The experiment in a line: FST protein binding to printed compounds – biochemical, small-molecule microarray, 635/667 nm fluorescence, primary screen (AID 1132). To be noted: 635 nm fluorescence, higher = more signal.
For test [6], the target named is Fibroblast growth factor 2 (Homo sapiens) (UniProt P09038). Briefly: basic fibroblast growth factor binding to printed compounds – biochemical, small-molecule microarray, 635/667 nm fluorescence, primary screen (AID 1133). Conditions: FGF2, fluorescence 635/667, higher = more signal.
Test [7] can be described thus: JC-1 mitochondrial potential readout, lung cancer cells – cell-based, A549, JC-1 fluorescence, basal, 24 h, 100 nL, profiling panel (AID 1138).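 Also: A549 lung adenocarcinoma cells under basal conditions with no added stimulus; test concentration not given here.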 To be noted: higher = more signal.
Test [8] has as its system Lefty1. Briefly: Lefty1 protein binding to printed compounds – biochemical, small-molecule microarray, 635/667 nm fluorescence, primary screen (AID 1139). To be noted: fluorescence 635/667, higher = more signal.
The test system of test [9] is wheat germ agglutinin (Triticum aestivum), Alexa647-labelled. The experiment in a line: Alexa647-WGA lectin binding to printed small molecules – biochemical, small-molecule microarray, 635/667 nm fluorescence, artefact control for SMM control-protein annotation, profiling panel (AID 1140).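 Also: score merges 667 nm feature emission with signal to noise over triplicate slides.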 To be noted: WGA-A647 binding, 635 nm fluorescence, higher = more signal.
In test [10] the target is Luciferin 4-monooxygenase (Photinus pyralis) (UniProt P08659). Briefly: inhibition of purified Photinus pyralis luciferase – biochemical, luminescence, purified enzyme, 2006 set, primary screen (AID 1141).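 Also: cell-free assay with purified firefly luciferase at 100 ng per well in PBS; test concentration not given here.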 Conditions: purified firefly luciferase, SteadyGlo luminescence, 30 min; higher = more signal, called active from +8 up or from −8 down.
Test [11] concerns Wnt5a (protein binding on small-molecule microarray). The experiment in a line: small molecules binding Wnt5a protein – biophysical, small-molecule microarray, 635/667 nm fluorescence, primary screen (AID 1142).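 Also: fluorescence read at 667 nm with signal to noise per printed feature.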 To be noted: 635 nm fluorescence, higher = more signal.
The nature of test [12]: ATP-based viability of Huh7 replicon cells – cell-based, CellTiter-Glo luminescence, basal, 48 h, cytotoxicity control for HCV replication inhibitor project, primary screen (AID 1143).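 Also: Huh7 hepatoma cells carrying a hepatitis C replication reporter with no stimulus; test concentration not given here.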 To be noted: higher = more signal, called active from +8 up or from −8 down.
Test [13] can be described thus: Pseudomonas biofilm growth suppression – PAO1 strain, BacTiter-Glo luminescence, LB-PBS, primary screen (AID 1144). Conditions: P. aeruginosa PAO1 biofilm, 12 h, higher = more signal.
Test [14] can be described thus: basal CRE-LacZ reporter activity in PC12 – cell-based, unstimulated, primary screen (AID 1145). To be noted: no forskolin, luminescence, 4.5 h, higher = more signal, called active from +8 up or from −8 down.
Test [15] can be described thus: forskolin-driven CRE-LacZ activity in PC12 – cell-based, CRE-LacZ reporter, forskolin-stimulated, primary screen (AID 1146).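 Also: PC12 cells with 6xCRE LacZ reporter stimulated by forskolin 10 µM; beta-galactosidase reporter signal reflecting CREB driven transcription.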 To be noted: luminescence, 4.5 h, higher = more signal, called active from +8 up or from −8 down.
Test [16] concerns the target Streptavidin (Streptomyces avidinii) (UniProt P22629). The experiment in a line: compounds binding control protein streptavidin – biophysical, small-molecule microarray, 635/667 nm fluorescence, artefact control for SMM compound annotation, primary screen (AID 1147).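 Also: signal reflects streptavidin binding to arrayed compounds as a control protein.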 To be noted: higher = more signal.
The nature of test [17]: probe aInhba binding on compound microarray – biochemical, small-molecule microarray, 635/667 nm fluorescence, primary screen (AID 1148).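 Also: score merges 667nm spot fluorescence with signal-to-noise for antibody binding to printed compounds.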 To be noted: higher = more signal.
Test [18] concerns the target Torsin-1A (Homo sapiens) (UniProt O14656). Briefly: TOR1A wild-type binding on microarray – cell lysate, small-molecule microarray, lysate, 635/667 nm, primary screen (AID 1149). To be noted: COS7 hTOR1A-WT lysate, 635 nm fluorescence, higher = more signal.
The target is the same in test [19]. The experiment in a line: torsin A mutant lysate binding on microarrays – cell lysate, small-molecule microarray, COS7 lysate, 635/667 nm fluorescence, primary screen (AID 1150).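 Also: score pools 667 nm emission and signal to noise measuring lysate protein binding.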 To be noted: COS7 hTOR1A mutant lysate, 635 nm fluorescence, higher = more signal.
The subject of test [20] is Sonic hedgehog protein (Shh). The experiment in a line: Sonic hedgehog microarray binding compounds – biochemical, small-molecule microarray, 635/667 nm fluorescence, primary screen (AID 1151).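 Also: Shh protein binding to compounds spotted on small-molecule microarray slides; score combines spot fluorescence intensity with signal-to-noise across triplicate slides.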 Conditions: 635 nm fluorescence, higher = more signal.

Luciferin 4-monooxygenase (Photinus pyralis), sequence (P08659 whole entry, looked up): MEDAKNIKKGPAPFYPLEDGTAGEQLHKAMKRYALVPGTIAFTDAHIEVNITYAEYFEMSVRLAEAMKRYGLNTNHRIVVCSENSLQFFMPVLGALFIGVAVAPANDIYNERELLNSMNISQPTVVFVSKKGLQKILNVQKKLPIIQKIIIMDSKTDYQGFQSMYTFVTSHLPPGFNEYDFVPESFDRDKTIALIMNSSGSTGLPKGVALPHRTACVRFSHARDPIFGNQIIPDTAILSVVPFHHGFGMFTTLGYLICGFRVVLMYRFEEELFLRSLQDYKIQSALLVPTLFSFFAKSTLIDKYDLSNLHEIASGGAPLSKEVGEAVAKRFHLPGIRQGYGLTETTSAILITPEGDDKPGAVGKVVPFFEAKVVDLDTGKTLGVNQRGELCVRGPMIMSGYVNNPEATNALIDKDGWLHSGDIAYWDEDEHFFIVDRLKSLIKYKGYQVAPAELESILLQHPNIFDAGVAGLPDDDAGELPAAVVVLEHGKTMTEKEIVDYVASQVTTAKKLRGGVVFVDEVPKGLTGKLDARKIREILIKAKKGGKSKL
Fibroblast growth factor 2 (Homo sapiens), sequence (P09038 whole entry, looked up): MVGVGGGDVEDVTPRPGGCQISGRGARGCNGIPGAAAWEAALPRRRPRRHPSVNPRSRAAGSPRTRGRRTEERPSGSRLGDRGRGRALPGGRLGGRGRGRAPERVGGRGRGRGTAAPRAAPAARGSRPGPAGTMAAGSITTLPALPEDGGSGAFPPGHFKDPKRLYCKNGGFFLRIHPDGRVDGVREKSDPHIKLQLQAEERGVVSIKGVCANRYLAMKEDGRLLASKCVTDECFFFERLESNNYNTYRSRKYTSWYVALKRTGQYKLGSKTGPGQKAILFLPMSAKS
Follistatin (Homo sapiens), sequence (P19883 whole entry, looked up): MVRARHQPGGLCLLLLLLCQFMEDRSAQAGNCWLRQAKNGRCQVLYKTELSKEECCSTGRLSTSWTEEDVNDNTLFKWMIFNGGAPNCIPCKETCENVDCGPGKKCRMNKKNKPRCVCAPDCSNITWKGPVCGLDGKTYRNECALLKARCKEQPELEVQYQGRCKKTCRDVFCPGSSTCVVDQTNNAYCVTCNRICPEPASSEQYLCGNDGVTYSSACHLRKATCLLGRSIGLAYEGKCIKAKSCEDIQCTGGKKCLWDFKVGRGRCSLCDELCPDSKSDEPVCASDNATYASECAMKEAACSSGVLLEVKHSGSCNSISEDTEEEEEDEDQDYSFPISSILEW
Torsin-1A (Homo sapiens), sequence (O14656 whole entry, looked up): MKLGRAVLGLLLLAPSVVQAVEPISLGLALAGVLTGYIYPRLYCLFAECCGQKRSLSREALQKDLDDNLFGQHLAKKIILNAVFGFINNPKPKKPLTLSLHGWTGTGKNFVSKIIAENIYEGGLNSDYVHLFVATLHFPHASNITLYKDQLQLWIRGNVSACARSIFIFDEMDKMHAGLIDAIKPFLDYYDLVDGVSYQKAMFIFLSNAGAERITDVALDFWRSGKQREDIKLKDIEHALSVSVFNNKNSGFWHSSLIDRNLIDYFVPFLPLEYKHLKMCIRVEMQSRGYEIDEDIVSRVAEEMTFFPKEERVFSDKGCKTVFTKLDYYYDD
Streptavidin (Streptomyces avidinii), sequence (P22629 whole entry, looked up): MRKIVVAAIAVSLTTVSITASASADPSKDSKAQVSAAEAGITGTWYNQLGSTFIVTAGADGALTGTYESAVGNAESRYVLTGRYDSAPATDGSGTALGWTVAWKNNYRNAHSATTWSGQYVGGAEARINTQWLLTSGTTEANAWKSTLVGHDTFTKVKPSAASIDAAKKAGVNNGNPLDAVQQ
Focal adhesion kinase 1 (Homo sapiens), sequence (Q05397 whole entry, looked up): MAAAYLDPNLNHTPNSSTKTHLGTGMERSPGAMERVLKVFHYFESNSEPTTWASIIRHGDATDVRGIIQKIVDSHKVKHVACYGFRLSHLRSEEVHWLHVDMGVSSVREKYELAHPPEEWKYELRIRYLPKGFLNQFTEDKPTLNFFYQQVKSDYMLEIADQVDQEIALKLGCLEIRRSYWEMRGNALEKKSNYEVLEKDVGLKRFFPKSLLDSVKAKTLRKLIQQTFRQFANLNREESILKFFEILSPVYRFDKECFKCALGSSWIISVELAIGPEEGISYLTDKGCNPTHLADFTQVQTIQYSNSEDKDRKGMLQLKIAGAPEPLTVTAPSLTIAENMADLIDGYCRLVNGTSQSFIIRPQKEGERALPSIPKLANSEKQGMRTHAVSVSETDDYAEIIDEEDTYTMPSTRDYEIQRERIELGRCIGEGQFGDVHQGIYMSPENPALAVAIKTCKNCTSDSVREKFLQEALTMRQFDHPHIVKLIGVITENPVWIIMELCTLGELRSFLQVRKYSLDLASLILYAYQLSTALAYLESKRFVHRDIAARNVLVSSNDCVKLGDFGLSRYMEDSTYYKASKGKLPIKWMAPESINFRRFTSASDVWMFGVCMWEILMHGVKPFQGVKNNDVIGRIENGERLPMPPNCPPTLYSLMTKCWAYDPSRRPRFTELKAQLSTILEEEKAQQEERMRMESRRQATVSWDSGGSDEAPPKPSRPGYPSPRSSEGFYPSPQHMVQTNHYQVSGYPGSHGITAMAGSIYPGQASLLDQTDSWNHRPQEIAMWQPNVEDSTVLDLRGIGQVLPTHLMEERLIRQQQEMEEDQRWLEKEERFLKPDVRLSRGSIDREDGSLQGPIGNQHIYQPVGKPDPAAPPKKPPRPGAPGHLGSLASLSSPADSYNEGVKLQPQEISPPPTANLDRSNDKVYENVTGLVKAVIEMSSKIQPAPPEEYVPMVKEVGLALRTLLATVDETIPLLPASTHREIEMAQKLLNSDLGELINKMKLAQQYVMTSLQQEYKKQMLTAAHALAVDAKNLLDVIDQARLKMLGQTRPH

As to `COc1ccc([Si](C)(C)[C@@H]2[C@@H](CC(=O)N3CCC[C@H]3CO)O[C@]3(C(=O)N(Cc4cccc(N5CCC5=O)c4)c4ccccc43)[C@H]2C)cc1`, the composite z-score came to 0.97 in [1]; 1.18 in [2]; 0.418 in test [3]; 0.809 in [4]; 0.907 in [5]; 0.402 in [6]. The composite z-score in test [8] is 0.917; in [9], 0.81; in test [11] it was -0.071; in test [16], 1.56; in test [17], 0.3; in [18], 0.511. In addition, the composite z-score came out at 0.413 in [19] and 2 in test [20]. Further, the z-score in test [7] is 1.04; in test [10], -1.69 (inactive); in test [12], -3.38 (inactive); in test [13], -1.54 (inactive); in test [14], 0.772 (inactive); in test [15] it was -0.662 (inactive).

With `COC(=O)CC=C[C@H](C)[C@@H](OCc1ccccc1Br)C(C)C`, the composite z-score is 0.219 in [1]; -0.161 in [2]; 0.0767 in test [3]; -0.263 in test [4]; 0.292 in [5]; -0.0207 in test [6]. For the same compound, the composite z-score in test [8] was 0.646; in test [9], 0.0141; in test [11], -0.106; in test [16], 0.228; in [17] it was -0.128; in test [18], 0.066. In addition, the composite z-score in test [19] turned out to be 0.674; in test [20], 0.438. Moreover, the z-score in test [7] is 1.32; in [10], -0.401 (inactive); in test [12] it was 0.298 (inactive); in [13], -0.643 (inactive); in test [14], 0.194 (inactive); in [15], 0.615 (inactive).

For the compound `N#Cc1ccc(NN2C(C(O)c3cccc4ccccc34)C=CC3C(=O)N(c4ccccc4)C(=O)C32)cc1` (stereo not given), the composite z-score was 1.06 in test [1]; 1.24 in test [2]; 0.413 in test [3]; 0.965 in test [4]; 1.23 in test [5]; -0.24 in test [6]. Besides, the composite z-score in test [8] was determined as 0.279; in test [9], 1.24; in test [11] it was 0.305; in test [16], 1.75; in test [17], 0.49; in test [18], 0.612. Further, the composite z-score was 0.358 in test [19] and -0.335 in [20]. The z-score in [7] was 1.11; in test [10], 0.512 (inactive); in test [12], 0.128 (inactive); in [13] it was -0.811 (inactive); in test [14], -0.708 (inactive); in test [15], -0.302 (inactive).

Take `COC(=O)CC=C[C@@H](C)[C@@H](C=NO[C@H](C)c1cn([C@@H]2COC[C@H]2O)nn1)OC`: the composite z-score in test [1] was 1.19; in [2], 0.695; in test [3], -0.0208; in test [4] it was -0.0974; in [5], 0.341; in test [6] it was 0.796. The composite z-score is 0.645 in test [8]; -0.116 in test [9]; 0.0282 in [11]; 0.521 in test [16]; -0.159 in [17]; 0.73 in test [18]. Also, the composite z-score turned out to be 0.863 in test [19] and 0.76 in test [20]. Further, the z-score in test [7] was 0.014; in test [10], -0.287 (inactive); in test [12], 0.324 (inactive); in test [13], -1.66 (inactive); in [14], 0.518 (inactive); in test [15] it was -0.0094 (inactive).

As for `COCCOC(=O)N1C(=O)[C@@]2(c3cc(C#Cc4ccc(OC)cc4)ccc31)[C@H](c1ccc(O)cc1)N1[C@H](c3ccccc3)[C@H](c3ccccc3)OC(=O)[C@H]1[C@@H]2C(N)=O`, the composite z-score in test [1] worked out at 0.308; in test [2] it was 1.17; in test [3], 0.126; in test [4], 0.972; in [5] it was 1.3; in test [6] it was 0.852. Besides, the composite z-score in test [8] is 0.728; in test [9], 0.779; in [11], 0.586; in test [16], 0.417; in test [17], -0.0947; in test [18], 0.187. The composite z-score in test [19] was 0.825; in [20], 1.44. Also, the z-score is -1.47 in test [7]; 0.556 (inactive) in [10]; -2.75 (inactive) in test [12]; -0.97 (inactive) in test [13]; -0.752 (inactive) in [14]; -0.94 (inactive) in [15].
